“And” between values parts separate entries of the source, which are not always exact repeats. Identical values can stand only once. About 79,000 compounds went through this panel and 15% of them were active in at least one assay; those are over-represented in the sample as a whole. A structure can be active in one record and inactive in another. The source made the active and inactive calls. No stated cut-off is given here; in the data, active means growth inhibition above about 70%; inactive means the rest. Where a SMILES comes first, the peptide text is derived from it. The star is where a group is joined. Fmoc = O=C(OCC1c2ccccc2-c2ccccc21)*; Boc = CC(C)(C)OC(=O)*; OtBu = CC(C)(C)O*
What was measured:
[1] = NCI Yeast Anticancer Drug Screen. Data for the rad50 strain (AID 155);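 further: 0% = growth of vehicle-only cultures of the same strain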; conditions: S. cerevisiae rad50 strain growth inhibition; at 50.0 µM; stronger effect = higher value
How it was run: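 Vehicle-treated cultures provide the reference for the growth inhibition reported for compound-exposed, repair-deficient yeast.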

[2] = NCI Yeast Anticancer Drug Screen. Data for the mec2-1 strain (AID 157); conditions: S. cerevisiae mec2-1 strain, at 50.0 µM, stronger effect = higher value
How it was run: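 Vehicle-treated cultures served as reference for growth inhibition of compound-exposed mec2-1 yeast.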

[3] = NCI Yeast Anticancer Drug Screen. Data for the sgs1 mgt1 strain (AID 161);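 further: 0% = growth of cultures given vehicle only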; conditions: S. cerevisiae sgs1 mgt1 strain, at 50.0 µM, stronger effect = higher value
How it was run: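 Inhibition of yeast growth, normalised to vehicle-treated controls, is reported for a strain bearing genetic alterations in DNA damage repair.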

[4] = NCI Yeast Anticancer Drug Screen. Data for the cln2 rad14 strain (AID 165);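 further: 0% = growth equal to vehicle treated cultures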; conditions: S. cerevisiae cln2 rad14 strain, at 50.0 µM, stronger effect = higher value
How it was run: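 Each compound was tested on cln2 rad14 yeast. Inhibition of growth was calculated against vehicle-exposed controls.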

[5] = NCI Yeast Anticancer Drug Screen. Data for the bub3 strain (AID 167); conditions: S. cerevisiae bub3 mutant strain, at 50.0 µM, stronger effect = higher value
How it was run: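 Mutant yeast screening strain plus compound; vehicle-treated cultures serve as the 0% inhibition reference.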

[6] = NCI Yeast Anticancer Drug Screen. Data for the mlh1 rad18 strain (AID 175); conditions: S. cerevisiae mlh1 rad18 strain growth inhibition; at 50.0 µM; stronger effect = higher value
How it was run: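 Vehicle-treated cultures served as the reference for growth inhibition in a yeast strain carrying DNA damage repair alterations exposed to each compound.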

Measured: growth inhibition

O=C(CCl)OCCC1CCCCC1
inactive: [1] 9.3% and -7.6% | [2] -16.7% and -17.1% | [3] 5.15% and -10.8% | [4] -8.7% and -29.4% | [5] 5.6% and 6.1% | [6] 1.4% and -16.4%

O=C(CC(=O)Nc1ccccc1)Nc1ccccc1
inactive: [1] -3.55% and 32.1% | [2] -21% and 0.2% | [3] -5.95% and 23.4% | [4] 8.5% and 5.5% | [5] -28.6% and -1.65% | [6] -5.55% and 20.8%

COc1ccc(Cc2c3cc(O)c(=O)cc-3ccn2C)cc1OC
inactive: [1] 2.75% and 47.7% | [2] 14.2% and 24.5% | [3] 23.4% and 22.3% | [4] 32.2% and 8.35% | [5] 29.2% and 5.5% | [6] 28.1% and 17.9%

CC1CCC2(OC1)OC1CC3C4CCC5CC(O)CCC5(C)C4CCC3(C)C1C2C (configuration not stated)
inactive: [1] 22.4% and -15.3% | [2] -29.8% and -19.3% | [3] 2.45% and -24.1% | [4] 7.15% and 0.8% | [5] 9.4% and -9.1% | [6] 26.8% and -12.7%

CC(C)(C)OC(=O)CCC(NC(=O)OCC1c2ccccc2-c2ccccc21)C(=O)NC(Cc1c[nH]c2ccccc12)C(=O)NC(CCCCNC(=O)OC(C)(C)C)C(=O)N1CCCC1C(=O)NCC(N)=O (configuration not stated) (Fmoc-E(OtBu)WK(Boc)PG-NH2; configuration not given here)
inactive: [1] -24.2% and -27.9% | [2] -23.1% and -22.1% | [3] -12.7% and -17% | [4] 5.7% and 12.8% | [5] -16.6% and -4.35% | [6] -17.8% and -22.2%

NC(=O)Nc1ccc(Cl)cc1
inactive: [1] -17.2% and 22.5% | [2] -11.8% and -9.35% | [3] -24.8% and -5% | [4] -17.9% and -12.5% | [5] -4.2% and -17.1% | [6] -10.9% and 15.4%

[B]C(=O)NC(CC(C)C)C(=O)NC1c2ccsc2C(=O)C1O (configuration not stated) (tested in a mixture with another compound)
inactive: [1] 3.05% and 4.2% | [2] 18.6% and 22.4% | [3] 12.1% and 2.9% | [4] 2.9% and 16.6% | [5] 32.3% and 33.1% | [6] -16.1% and -21.4%

O=C(O)/C=C/c1ccc(Cl)cc1
inactive: [1] 16.8% and 8.15% | [2] -8.8% and -22.6% | [3] 16.8% and 2.3% | [4] -35.3% and -6.2% | [5] -3.9% and -3.4% | [6] 26.9% and 13.4%

C/C(=N\NC(N)=O)c1ccc(Cl)cc1
inactive: [1] 27.9% and 9.05% | [2] 10.8% and -3.65% | [3] 2% and -6.25% | [4] 9.6% and -8.65% | [5] -4.15% and 6% | [6] 7.3% and 10.7%

C=C1C[C@]23C[C@@]1(O)CC[C@H]2[C@@]12C=C[C@H](O)[C@@](C)(C(=O)O1)[C@H]2[C@@H]3C(=O)O
inactive: [1] -20.4% and -0.7% | [2] -39.5% and -16.6% | [3] -31.1% and -1.3% | [4] 0.4% and 0.9% | [5] -51.8% and -18.1% | [6] -52.4% and -3%

CCCCOc1ccc2nc3cc(Cl)ccc3c(Cl)c2n1
inactive: [1] 1.85% and -16.5% | [2] -10.8% and -43.5% | [3] -9.75% and 22.9% | [4] 5.7% and 17.4% | [5] -12.2% and 8.6% | [6] 25.8% and 3.55%

O=C(O)C1OC1C(=O)O (configuration not stated)
inactive: [1] -24.1% and -0.45% | [2] -30.2% and -4.6% | [3] -23.9% and -5.4% | [4] -39.7% and -23.8% | [5] -21.5% and -5.95% | [6] -10.4% and 13.7%

NCC(O)c1ccc(O)c(O)c1 (configuration not stated)
inactive: [1] 38.8% and 19.4% | [2] 39.9% and -5.9% | [3] 30.9% and -7.2% | [4] 19% and -32.3% | [5] 28.5% and 13.4% | [6] 44.6% and 14.8%

O=C(O)/C=C/c1c2ccc(=O)cc-2oc2cc(O)ccc12
inactive: [1] -9.9% and 0.5% | [2] -21.8% and 29.6% | [3] 15.1% and 17.6% | [4] 21.2% and 7.05% | [5] -8.15% and 17.1% | [6] 4.65% and -5.95%

CCOC1(C)OC2OC(COC(c3ccccc3)(c3ccccc3)c3ccccc3)C(O)C(O)C2O1 (configuration not stated)
76.2% (active) and 27.6% (inactive): [5]
inactive: [1] 63% and 48.6% | [2] 28.9% and 6.85% | [4] 24.9% and 28.4% | [6] 50.9% and 50%
95.2% (active) and 54.7% (inactive): [3]

COc1ccc(/C=C2/N=C(N/N=C\C(O)C(O)C(O)CO)NC2=O)cc1 (configuration not stated)
inactive: [1] 1% and 34.4% | [2] 12.4% and 17.6% | [3] 3.55% and 13.3% | [4] 26.4% and 1.4% | [5] -6.95% and 21.9% | [6] -46% and 18.8%

OCC1OC(n2cnc3cncnc32)C(O)C1O (configuration not stated)
inactive: [1] 12.4% and 3.3% | [2] -40% and 24.9% | [3] 13.4% and 23.4% | [4] 12.3% and -35.8% | [5] -3.65% and 22.6% | [6] 2.15% and 29.9%

— PubChem BioAssay (NCI)
